This passage reports outcome results from PubChem BioAssay (EPA / NIEHS).

Results filed as inconclusive are left out. Activity calls are given as the source filed them. How the source made its calls: active means hit-call score of the fitted dose curve at least 0.9, where 1 is the maximum; inconclusive means response in the unintended direction; inactive means score below 0.9. Where a SMILES comes first, the peptide text is derived from it. Bridges are numbered along the chain shown (N, C = ends).

For experiment [1], the target named is Cellular tumor antigen p53 (Homo sapiens) (UniProt P04637). The experiment can be described thus: TOX21_p53_BLA_p3_ratio: Tox21 HCT-116 p53 Agonism Beta-lactamase Assay, Ratio, Phase 3 (AID 2283596). In a few lines:
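HCT116 p53-bla cells (4000/well) given compound in DMSO (217-fold dilution) after 5 h, incubated 16 h at 37C. CCF4-AM substrate 2 h at room temperature; 460/530 nm emission ratio, gain fitted against DMSO.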

Experiment [2] is described as follows: TOX21_p53_BLA_p3_viability: Viability Assessment in the Tox21 HCT-116 p53 Agonism Beta-lactamase Assay, Phase 3 (AID 2283593).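 Further: cells exposed to compound for 16 h before reading.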 An outline of the steps:
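Cellular ATP was quantified by CellTiter-Glo luminescence, read after 30 min at room temperature. Beforehand, HCT116 cells (4000/well) received compound 5 h post-seeding, 217-fold diluted from DMSO, then incubated 16 h at 37C.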

A short description of experiment [3]: TOX21_p53_BLA_p4_viability: Viability Assessment in the Tox21 HCT-116 p53 Agonism Beta-lactamase Assay, Phase 4 (AID 2283597).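 Further: hits lower the luminescence signal meaning cytotoxicity.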 An outline of the steps: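 HCT116 p53-bla cells (4000/well) rested 5 h at 37C, then received compounds in DMSO (217-fold dilution) for 16 h at 37C, 5% CO2. CellTiter-Glo was added after the CCF4-AM read, and luminescence was read after 30 min at room temperature.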

A short description of experiment [4]: TOX21_p53_BLA_p5_viability: Viability Assessment in the Tox21 HCT-116 p53 Agonism Beta-lactamase Assay, Phase 5 (AID 2283600). An outline of the steps: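 Cells were plated at 4000/well, rested 5 h at 37C, then given compounds in DMSO (217-fold dilution) for 16 h at 37C, 5% CO2. Following the CCF4-AM beta-lactamase read, CellTiter-Glo was added and luminescence was read after 30 min at room temperature.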

For experiment [5], the target named is Cellular tumor antigen p53 (Homo sapiens) (UniProt P04637). The experiment can be described thus: TOX21_p53_BLA_p5_ratio: Tox21 HCT-116 p53 Agonism Beta-lactamase Assay, Ratio, Phase 5 (AID 2283599). An outline of the steps:
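Beta-lactamase reporter ratio (blue 460 nm over green 530 nm, 405 nm excitation) after 2 h CCF4-AM loading, in HCT-116 cells exposed 16 h at 37 C to compounds pinned at 217-fold dilution. Increases relative to DMSO baseline scored.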

For experiment [6] the target is unchanged. The experiment can be described thus: TOX21_p53_BLA_p4_ratio: Tox21 HCT-116 p53 Agonism Beta-lactamase Assay, Ratio, Phase 4 (AID 2283601). An outline of the steps: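 Signal is the blue/green (460nm/530nm) ratio of cleaved versus uncleaved CCF4-AM substrate, read after 2 h substrate loading. Cells were HCT116 carrying the p53-responsive beta-lactamase reporter, dosed 16 h at 37C, 5% CO2; CellTiter-Glo measured in parallel.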

Sequence of Cellular tumor antigen p53 (Homo sapiens) (P04637 whole entry, looked up): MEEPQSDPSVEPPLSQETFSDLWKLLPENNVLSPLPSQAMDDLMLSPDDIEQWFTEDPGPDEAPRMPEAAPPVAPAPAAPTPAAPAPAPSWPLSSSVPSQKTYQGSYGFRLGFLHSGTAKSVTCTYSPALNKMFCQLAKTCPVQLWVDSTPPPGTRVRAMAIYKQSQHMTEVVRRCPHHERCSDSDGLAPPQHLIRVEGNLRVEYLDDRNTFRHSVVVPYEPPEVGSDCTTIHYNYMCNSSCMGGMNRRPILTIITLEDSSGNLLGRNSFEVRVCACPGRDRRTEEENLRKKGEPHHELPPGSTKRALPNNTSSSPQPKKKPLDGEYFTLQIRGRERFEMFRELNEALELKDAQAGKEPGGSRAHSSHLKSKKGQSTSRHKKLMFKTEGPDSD

For the compound `Cc1nnc(C(=O)NC(C)(C)c2nc(C(=O)NCc3ccc(F)cc3)c(O)c(=O)n2C)o1`, in experiment [1], the result was inactive.
For `CC(CC(=O)O)CC(C)(C)C` (stereo not drawn), the call in experiment [2], in experiment [3] and in experiment [4] was inactive.
Consider `c1ccc2cnncc2c1`, for which the call in experiment [2], in experiment [5] and in experiment [6] was inactive.
For `COC(=O)[C@@H](N)Cc1ccc(O)c(O)c1`, the compound was classed as inactive in experiment [2] and in experiment [5].
Take `CN1CCN(CCC(=O)N2c3ccccc3Sc3ccc(C(F)(F)F)cc32)CC1`: in experiment [1], the result was inactive.
For the compound `C[C@H]1O[C@H](O[C@H]2[C@H](O)[C@@H](O)[C@@H](O[C@H]3[C@H](O)[C@@H](O)[C@H](O)O[C@@H]3CO)O[C@@H]2CO)[C@H](O)[C@@H](O)[C@@H]1N[C@H]1C=C(CO)[C@@H](O)[C@H](O)[C@H]1O`, the call in experiment [2], in experiment [5], in experiment [4] and in experiment [6] was inactive.
On to `Nc1ncnc2c1ncn2CCOCP(=O)(O)O`, for which the compound was called inactive in experiment [2], in experiment [4] and in experiment [6].
Turning to `O=C(O[C@@H](C(=O)O)[C@@H](OC(=O)c1ccccc1)C(=O)O)c1ccccc1`, the compound was called inactive in experiment [2], in experiment [5] and in experiment [4].
On to `COc1ccc(C2CNC(=O)C2)cc1OC1CCCC1` (stereo not drawn), for which the result in experiment [2] and in experiment [6] was inactive.
Turning to `CCC(=O)c1cccc(Cl)c1`, the compound was called inactive in experiment [2], in experiment [4] and in experiment [6].
As for `CC(C)(C)N(CCO)CCO`, the result in experiment [2] and in experiment [6] was inactive.
On to `CCNS(=O)(=O)c1ccc(C)cc1`, for which the compound was called inactive in experiment [2], in experiment [5], in experiment [4] and in experiment [6].
Regarding `[Cl-].[Cl-].[NH-]CC[NH-].[Pt+4]`, the result in experiment [1] and in experiment [3] was inactive.
In the case of `Cc1ccc(NC(N)=O)cc1`, the call in experiment [2], in experiment [5] and in experiment [6] was inactive.
Consider `CCc1ccc(Br)cc1`, for which the compound was called inactive in experiment [2], in experiment [3] and in experiment [6].
As for `CCCCCCCCCCCCCC=O`, the result in experiment [2], in experiment [5] and in experiment [4] was inactive.
Consider `CCCCS(=O)(=O)N[C@@H](Cc1ccc(OCCCCC2CCNCC2)cc1)C(=O)O`, for which the outcome in experiment [2], in experiment [5] and in experiment [6] was inactive.
In the case of `CCN1CCCC(OC(=O)C(c2ccccc2)c2ccccc2)C1` (stereo not drawn), the result in experiment [1] was inactive.
With `CCCC(=O)Nc1ncnc2c1ncn2[C@@H]1O[C@@H]2COP(=O)(O)O[C@H]2[C@H]1OC(=O)CCC`, the compound was classed as inactive in experiment [2], in experiment [5], in experiment [4] and in experiment [6].
On to `CC(C)CCCC(=O)O`, for which the outcome in experiment [1] and in experiment [3] was inactive.
For `NCCCC[C@H](NC(=O)[C@@H]1CCCN1C(=O)[C@@H]1CSSC[C@H](NC(=O)CNC(=O)CNC(=O)CN)C(=O)N[C@@H](Cc2ccc(O)cc2)C(=O)N[C@@H](Cc2ccccc2)C(=O)N[C@@H](CCC(N)=O)C(=O)N[C@@H](CC(N)=O)C(=O)N1)C(=O)NCC(N)=O` (H-GGGCYFQNCPKG-NH2; disulfide 4-9), the call in experiment [2], in experiment [5] and in experiment [4] was inactive.
Regarding `Cc1cccc(C)c1N(CCCc1cccnc1)C(=O)C(C)N` (stereo not drawn), the result in experiment [2], in experiment [5] and in experiment [6] was inactive.
